Records with an inconclusive call do not appear. Active and inactive are the calls of the source. The call rests on the fitted dose curve; in most records, active means well fitted inhibition curve with a large enough effect; inconclusive means small, poorly fitted or top-dose-only effect; inactive means flat fitted curve, though single readings scatter.
Key:
Experiment in all cases: qHTS profiling for inhibitors of Plasmodium falciparum proliferation (AID 504749); further: nearly all actives have a fitted effect of over 60% in size
DIV14 = conditions: P. falciparum in erythrocytes, SYBR Green DNA, 72 h; series mostly up to 28.7 µM
Outline: (§1)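 Readout was DNA-dye fluorescence from lysed cultures, ex 485/em 535 nm. Parasitized red cells had grown 72 h with compound; data scaled between 0.29 uM artemisinin and DMSO wells and corrected using vehicle-only plates.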

DIV17 = conditions: P. falciparum in erythrocytes, SYBR Green DNA, 72 h; series mostly up to 28.7 µM
Outline: as §1

DIV30 = conditions: P. falciparum in erythrocytes, SYBR Green DNA, 72 h; series mostly up to 28.7 µM
Outline: as §1

Dd2 = conditions: P. falciparum in erythrocytes, SYBR Green DNA, 72 h; series mostly up to 28.7 µM
Outline: as §1

ECU = conditions: P. falciparum in erythrocytes, SYBR Green DNA, 72 h; series mostly up to 28.7 µM
Outline: as §1

FAB9 = conditions: P. falciparum in erythrocytes, SYBR Green DNA, 72 h; series mostly up to 28.7 µM
Outline: as §1

GB4 = conditions: P. falciparum in erythrocytes, SYBR Green DNA, 72 h; series mostly up to 28.7 µM
Outline: as §1

HB3 = conditions: P. falciparum in erythrocytes, SYBR Green DNA, 72 h; series mostly up to 28.7 µM
Outline: as §1

ICS = conditions: P. falciparum in erythrocytes, SYBR Green DNA, 72 h; series mostly up to 28.7 µM
Outline: as §1

JCK = conditions: P. falciparum in erythrocytes, SYBR Green DNA, 72 h; series mostly up to 28.7 µM
Outline: as §1

N140 = conditions: P. falciparum in erythrocytes, SYBR Green DNA, 72 h; series mostly up to 28.7 µM
Outline: as §1

P93_24 = conditions: P. falciparum in erythrocytes, SYBR Green DNA, 72 h; series mostly up to 28.7 µM
Outline: as §1

PAD = conditions: P. falciparum in erythrocytes, SYBR Green DNA, 72 h; series mostly up to 28.7 µM
Outline: as §1

PC15 = conditions: P. falciparum in erythrocytes, SYBR Green DNA, 72 h; series mostly up to 28.7 µM
Outline: as §1

PC26 = conditions: P. falciparum in erythrocytes, SYBR Green DNA, 72 h; series mostly up to 28.7 µM
Outline: as §1

PC49 = conditions: P. falciparum in erythrocytes, SYBR Green DNA, 72 h; series mostly up to 28.7 µM
Outline: as §1

SC27B = conditions: P. falciparum in erythrocytes, SYBR Green DNA, 72 h; series mostly up to 28.7 µM
Outline: as §1

TAB109 = conditions: P. falciparum in erythrocytes, SYBR Green DNA, 72 h; series mostly up to 28.7 µM
Outline: as §1

TAB113 = conditions: P. falciparum in erythrocytes, SYBR Green DNA, 72 h; series mostly up to 28.7 µM
Outline: as §1

P94_40 = conditions: P. falciparum in erythrocytes, SYBR Green DNA, 72 h
Outline: as §1

Measured: Potency
Potency means the concentration at half of the fitted maximal effect.

CCCOc1ccc2nc(NC(=O)OC)sc2c1
not listed: P94_40
inactive: all other assays above

C=CCNC1=C2C[C@@H](C)C[C@H](OC)[C@H](O)[C@@H](C)/C=C(\C)[C@H](OC(N)=O)[C@@H](OC)/C=C\C=C(/C)C(=O)NC(=CC1=O)C2=O
active: DIV14 1510 nM | DIV17 1200 nM | DIV30 1690 nM | ECU 1000 nM | FAB9 11200 nM | GB4 1510 nM | HB3 2000 nM | ICS 708 nM | JCK 12600 nM | N140 891 nM | P93_24 1260 nM | P94_40 794 nM | PAD 2000 nM | PC15 2000 nM | PC26 1510 nM | PC49 6310 nM | SC27B 1780 nM | TAB109 2000 nM | TAB113 1780 nM

COC1C(OC(=O)/C=C/C=C/C=C/C=C/C(=O)O)CCC2(CO2)C1C1(C)OC1CC=C(C)C (configuration not stated)
active: DIV14 379 nM | DIV17 5360 nM | Dd2 39.8 nM | GB4 1690 nM | P93_24 25.1 nM | P94_40 25.1 nM | PAD 1410 nM
inactive: JCK | PC49
